# Assay outcomes (PubChem)
# VCAM1 TNFa pot – TNF alpha stimulated VCAM1 expression potentiation. HUVEC TNFa-stimulated VCAM-1 immunofluorescence, high-content imaging; scaled per plate to unstimulated/TNFa-only wells. activation, % at 2 µM. 0.19% of 93,000 active;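 active = activation above the screen mean plus 3 SD, with well images confirming the hit on visual review, cut at about 28% in these data, passing the limit was not always enough; inconclusive = activation above that limit but images do not confirm it; inactive = activation not above that limit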;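 note: signal is the number of cytoplasmic VCAM-1 stained grains per positive cell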
# VCAM1 pot conf – potentiators of TNFa-induced VCAM1 expression, confirmation, imaging, HUVEC, triplicate retest | activation, % at 2 µM | AID 1034 | HUVEC TNFa-stimulated VCAM-1 immunofluorescence imaging | 230 tested, under 10 active | shares compounds with VCAM1 TNFa pot;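 active = activation above 30% in triplicate retests at 2 µM, then confirmed by visual review of the well images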
# Numbers stand for hits; . = inactive; ? = inconclusive. Shown is part of a subset that was picked to be rich in hits.
SMILES,VCAM1 TNFa pot,others
CCOC(=O)C(CCCOc1ccc(C(C)CC)cc1)C(=O)OCC (stereo not drawn),.,
COC(=O)c1ccc(C(=O)OC)c(NC(=O)CSCc2ccc(Br)cc2)c1,.,
CCCCCOC(=O)C1[C@H]2C(=O)N(CCCOC)C[C@]23C=C[C@H]1O3 (stereo partly drawn),.,
C=CCn1c(COc2ccc3c(c2)CCCC3)nnc1SCC(=O)Nc1cccc(SC)c1,.,
Cc1nc2ccc(F)cc2cc1C(=O)NCC1CCCO1 (stereo not drawn),.,
CC(=O)Oc1oc(-c2ccccc2)nc1/C=N/c1ccccn1,89,VCAM1 pot conf=.
CCOC(=O)C1CN(S(=O)(=O)c2ccc(OC)cc2)c2cc(CC(=O)OC)ccc2O1 (stereo not drawn),.,
CCOC(=O)c1cc(-c2ccccc2)sc1NC(=S)Nc1cccc(C)n1,.,
CCOC(=O)N1CCN(/C=C(\C#N)c2nc3ccccc3s2)CC1,.,
Cc1ccc(S(=O)(=O)N2CCN(S(C)(=O)=O)CC2)cc1,.,
COc1cccc(C(=O)N/N=C/c2ccc(OC3CSC3)cc2)c1,.,
COc1ccc(C(=O)N[C@H](C(=O)NCC2CCCCC2)C(C)C)cc1,.,
Cc1ncoc1C(=O)Nc1ccc2c(c1)OCCO2,81,VCAM1 pot conf=.
O=C(c1ccc(-c2ccccc2)cc1)N1CCN(c2ncccn2)CC1,?,VCAM1 pot conf=.
Cc1c(C(=O)O)sc2nc3n(c(=O)c12)CCC(C)CC3 (stereo not drawn),.,
CCn1c2ccccc2c2cc(C3N=C(N)Nc4nc5ccccc5n43)ccc21 (stereo not drawn),54,VCAM1 pot conf=.
CCOC(=O)/C(=C\c1cccnc1)C(=O)c1cc(C(C)=O)c(Nc2ccccc2)s1,.,
COCCSc1ccccc1C(=O)NCC1CCCO1 (stereo not drawn),?,VCAM1 pot conf=.
C=CCNc1nc(Nc2ccc(OC)cc2)nc(OCC)n1,.,
CN(CC(=O)N1CCN(c2ccccc2)CC1)S(=O)(=O)c1cnc[nH]1,.,
O=C1c2ccccc2C(=O)N1C/C=C/CN1C(=O)c2ccccc2C1=O,.,
Cc1ccc(OCC(=O)NCc2ccco2)cc1C,.,
Cc1ccc(NC(=O)CCN2C(=O)CSC2=O)cc1,.,
CCCCCCNC(=O)CC(c1ccccc1)c1cc(Br)ccc1O (stereo not drawn),.,
N#CC(c1cccc(Cl)c1)c1ccc2c(C(F)(F)F)cc(C(F)(F)F)nc2n1 (stereo not drawn),.,
SMILES,VCAM1 TNFa pot,others
Cc1cc(C)cc(NC(=O)CN2CCc3ccccc3C2)c1,.,
C=CCc1c(C)nc(SC)nc1Nc1ccc(C)cc1,.,
CC(CO)Nc1nc(SCc2ccccc2)nc2sc3c(c12)CCC3 (stereo not drawn),.,
Cc1cccc(NC(=O)c2cccc(N3C(=O)C4C5CCC(C5)C4C3=O)c2)c1C (stereo not drawn),.,
OC(CN1C2=NCCN2c2ccccc21)c1ccc2c(c1)OCO2 (stereo not drawn),.,
CCC(C)COC(=O)C(C#N)c1nc2ccccc2nc1N1CCCCC1 (stereo not drawn),36,VCAM1 pot conf=.
CSc1nnc(-c2ccc(NC(=O)CCc3ccccc3)cc2)n1C,?,VCAM1 pot conf=.
CCN(CC)C(=O)N1CCC(NC(=O)c2ccc(C(C)(C)C)cc2)CC1,.,
O=c1cc(-c2ccccc2)nc2nc(CCc3ccccc3)[nH]n12,48,VCAM1 pot conf=.
COc1cccc(N2CCN(Cc3nc(N)nc(N4CCCc5ccccc54)n3)CC2)c1,.,
CCC(=O)NC(Nc1cccc(C)n1)(C(F)(F)F)C(F)(F)F,.,
CCOC(=O)Nc1ccc2c(c1)OCO2,.,
CCn1c(SCC(=O)N2CCN(c3ccccc3)CC2)nnc1-c1c[nH]c2ccccc12,.,
CC1(C)Cc2c(cnn2-c2ccccc2)C(=O)/C1=N\NC(=O)c1ccccc1,34,VCAM1 pot conf=.
Cc1oc(-c2ccccc2F)nc1CN1CCC(C(=O)NC2CC2)CC1,.,
O=C(Nc1cccc2ccccc12)N1CCc2ccccc2C1,.,
COC(=O)c1ccc(CNC(=O)CSc2nc3sc(C)c(C)c3c(=O)n2C)o1,.,
COc1ccccc1C(=O)NC(CCSC)C(=O)NCC(c1ccco1)N(C)C (stereo not drawn),.,
CCCc1ccc(-c2cc(NC(=O)CSc3n[nH]c(N)n3)n(-c3ccccc3)n2)cc1,.,
CCOC(=O)C(C)n1cnc2c(cnn2-c2ccc(Cl)cc2)c1=O (stereo not drawn),.,
COc1cccc(NC(=O)c2ccn(C)n2)c1,.,
O=C(CN1C(=O)CSC1=O)NC1CCCCC1,42,VCAM1 pot conf=.
CCCCCC(=O)N1CCN(CCN=CC2=C(O)CC(c3cccs3)CC2=O)CC1 (stereo not drawn),.,
CC1CCN(C(=S)c2ccccc2O)CC1,.,
Nc1cc(-c2ccccc2)nn1Cc1ccc(Cl)cc1,.,
SMILES,VCAM1 TNFa pot,others
CC1CCCCC1NC(=O)c1ccc2c(c1)[nH]c(=O)n2C1CCCC1 (stereo not drawn),.,
COc1cccc(N2CCN(c3ncnc4c3[nH]c3ccc(F)cc34)CC2C)c1 (stereo not drawn),.,
O=C(COC(=O)Cc1cccc(C(F)(F)F)c1)NCC1CCCO1 (stereo not drawn),.,
CCOC(=O)c1cc2nc(Nc3ccc(OC)cc3)sc2s1,.,
Cc1ccc(C(=O)Nc2c(-c3cccs3)c(=O)c3ccccc3n2C)cc1,.,
CCc1ccc(N/C(SCc2ccccc2C)=C(/C#N)C(=O)NCc2ccco2)cc1,.,
COc1cc(-c2nnc(CSc3nnc4nc(C)cc(C)n34)o2)cc(OC)c1OC,.,
C=CCNC(=O)c1onc(CSc2ccccc2CC)c1C(=O)O,.,
COC(=O)CCCC[C@@H]1SC[C@@H](NC(=O)OC)[C@@H]1NC(=O)OC,.,
CCOC(=O)/C(=C\c1ccccc1)C(=O)c1cc(C(C)=O)c(Nc2ccccc2)s1,68,VCAM1 pot conf=.
COCCCn1c(SCC(=O)NCc2ccccc2)nc2ccccc2c1=O,.,
CCOc1cc(NC(=O)c2ccccn2)c(OCC)cc1NC(=O)CC(C)C,.,
CC(=O)c1ccc(NS(=O)(=O)c2cccc(C)c2)cc1,72,VCAM1 pot conf=.
CC(=O)c1cccc(NC(=O)C=C(C)C)c1,.,
CCN1CCN(C(c2cccs2)C(C)NS(=O)(=O)c2ccc(Br)cc2)CC1 (stereo not drawn),.,
COc1ccc(CNC(=O)CSc2nc(-c3ccccc3)cc(-c3cccs3)c2C#N)cc1,.,
CCN(CCCNC(=O)C1CCC(=O)N1Cc1ccc(F)cc1)c1cccc(C)c1 (stereo not drawn),.,
COc1ccc(/C=N/n2c(-c3ccco3)nc3ccccc3c2=O)cc1,.,
O=C(c1cnn2c(C(F)(F)F)cc(-c3cccs3)nc12)N1CCN(C(c2ccccc2)c2ccccc2)CC1,.,
O=C(NCc1ccco1)c1sc2cc(Cl)ccc2c1Cl,64,VCAM1 pot conf=.
COCCCn1c(-c2ccccc2)nc2ccccc2c1=O,31,VCAM1 pot conf=.
O=C(OCCCN=C1NS(=O)(=O)c2ccccc21)C1CC(=O)N(c2ccc(Cl)cc2)C1 (stereo not drawn),.,
COc1ccc(OC)c(NS(=O)(=O)c2ccc3c(c2)n(C)c(=O)n3C)c1,.,
Cc1cccn2cc(CNC(=O)C3CCCCC3)nc12,60,VCAM1 pot conf=.
c1ccc(-n2ncc3c(NCc4ccco4)ncnc32)cc1,.,
Clc1ccc2nc(C3CCN(Cc4nnnn4C4CCCCC4)CC3)[nH]c2c1,60,VCAM1 pot conf=.
Cn1c(SCC(=O)NCc2ccc(F)cc2)nc2ccccc21,50,VCAM1 pot conf=.
CCOC(=O)CNC(=O)CNC(=O)Cn1ccc2ccccc2c1=O,.,
Cc1cc(NC(=O)COc2ncnc3sc(C)c(C)c23)no1,.,
